# Reference: publication PMC11006913
# Numbering of substitutions follows the chain as printed.
# Columns and labels:
# Assay in all cases: PBM; 200 nM protein, PBS
# Conditions in all cases: dsDNA, one strand shown
# CRX [1] = target: CRX (Homo sapiens, UniProt O43186 26-111)
# CRX [2] = target: CRX (Homo sapiens, UniProt O43186 26-111, E42D)
# CRX [3] = target: CRX (Homo sapiens, UniProt O43186 26-111, R41L)
# NKX2-4 [4] = target: T1, NKX2-4 (Homo sapiens, UniProt Q9H2Z4 175-261, P217L)
# T1 sequence: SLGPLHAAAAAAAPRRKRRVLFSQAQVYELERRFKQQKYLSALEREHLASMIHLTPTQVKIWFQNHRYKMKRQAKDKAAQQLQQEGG
# HOXB9 [5] = target: HOXB9 (Homo sapiens, UniProt P17482 171-250, T197M)
# NKX2-4 [6] = target: T2, NKX2-4 (Homo sapiens, UniProt Q9H2Z4 175-261, T231S)
# T2 sequence: T1 sequence with L43P, T57S
# NKX2-4 [7] = target: T3, NKX2-4 (Homo sapiens, UniProt Q9H2Z4 175-261)
# T3 sequence: T1 sequence with L43P
# HOXB9 [8] = target: HOXB9 (Homo sapiens, UniProt P17482 171-250)
# HOXD13 [9] = target: HOXD13 (Homo sapiens, UniProt P35453 263-343, T313R)
# HOXD13 [10] = target: HOXD13 (Homo sapiens, UniProt P35453 263-343)
# NKX2-4 [11] = target: T4, NKX2-4 (Homo sapiens, UniProt Q9H2Z4 175-261, R246Q)
# T4 sequence: T1 sequence with L43P, R72Q
# HOXD13 [12] = target: HOXD13 (Homo sapiens, UniProt P35453 263-343, T313A)
# HOXB9 [13] = target: HOXB9 (Homo sapiens, UniProt P17482 171-250, R186Q)
# SIX6 [14] = target: T5, SIX6 (Homo sapiens, UniProt O95475 114-200, L167I)
# T5 sequence: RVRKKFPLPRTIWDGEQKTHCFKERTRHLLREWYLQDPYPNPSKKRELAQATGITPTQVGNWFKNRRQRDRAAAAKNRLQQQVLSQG
# SIX6 [15] = target: T6, SIX6 (Homo sapiens, UniProt O95475 114-200, L143V)
# T6 sequence: T5 sequence with L30V, I54L
# SIX6 [16] = target: T7, SIX6 (Homo sapiens, UniProt O95475 114-200, H141N)
# T7 sequence: T5 sequence with H28N, I54L
# SIX6 [17] = target: T8, SIX6 (Homo sapiens, UniProt O95475 114-200, T165P)
# T8 sequence: T5 sequence with T52P, I54L
# SIX6 [18] = target: T9, SIX6 (Homo sapiens, UniProt O95475 114-200, L167M)
# T9 sequence: T5 sequence with I54M
# SIX6 [19] = target: T10, SIX6 (Homo sapiens, UniProt O95475 114-200, L143M)
# T10 sequence: T5 sequence with L30M, I54L
# SIX6 [20] = target: T11, SIX6 (Homo sapiens, UniProt O95475 114-200, L143I)
# T11 sequence: T5 sequence with L30I, I54L
# SIX6 [21] = target: T12, SIX6 (Homo sapiens, UniProt O95475 114-200, T165G)
# T12 sequence: T5 sequence with T52G, I54L
# SIX6 [22] = target: T13, SIX6 (Homo sapiens, UniProt O95475 114-200, T139Q)
# T13 sequence: T5 sequence with T26Q, I54L
# SIX6 [23] = target: T14, SIX6 (Homo sapiens, UniProt O95475 114-200, T165A)
# T14 sequence: T5 sequence with T52A, I54L
# SIX6 [24] = target: T15, SIX6 (Homo sapiens, UniProt O95475 114-200, L167V)
# T15 sequence: T5 sequence with I54V
# SIX6 [25] = target: T16, SIX6 (Homo sapiens, UniProt O95475 114-200)
# T16 sequence: T5 sequence with I54L
# SIX6 [26] = target: T17, SIX6 (Homo sapiens, UniProt O95475 114-200, T165I)
# T17 sequence: T5 sequence with T52I, I54L
# NKX2-5 = NKX2-5 (Homo sapiens, UniProt P52952 125-210)
# Sequence of NKX2-5 (P52952 125-210): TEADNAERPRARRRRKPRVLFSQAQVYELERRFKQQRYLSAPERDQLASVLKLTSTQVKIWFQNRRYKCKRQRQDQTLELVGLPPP
# Sequence of CRX (Homo sapiens, UniProt O43186 26-111, E42D) (O43186 26-111 E42D): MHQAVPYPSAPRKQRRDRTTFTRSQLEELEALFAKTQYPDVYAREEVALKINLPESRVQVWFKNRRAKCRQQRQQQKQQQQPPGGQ
# Sequence of CRX (Homo sapiens, UniProt O43186 26-111, R41L) (O43186 26-111 R41L): as the sequence (O43186 26-111 E42D) above, with R16L, D17E counted along it
# Sequence of CRX (Homo sapiens, UniProt O43186 26-111) (O43186 26-111): as the sequence (O43186 26-111 E42D) above, with D17E counted along it
# Sequence of HOXB9 (Homo sapiens, UniProt P17482 171-250, R186Q) (P17482 171-250 R186Q): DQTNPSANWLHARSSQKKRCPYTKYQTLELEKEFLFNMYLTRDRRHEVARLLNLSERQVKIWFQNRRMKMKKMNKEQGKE
# Sequence of HOXB9 (Homo sapiens, UniProt P17482 171-250) (P17482 171-250): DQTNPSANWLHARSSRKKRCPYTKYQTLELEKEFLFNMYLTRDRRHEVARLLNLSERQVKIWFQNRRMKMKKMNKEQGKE
# Sequence of HOXD13 (Homo sapiens, UniProt P35453 263-343, T313R) (P35453 263-343 T313R): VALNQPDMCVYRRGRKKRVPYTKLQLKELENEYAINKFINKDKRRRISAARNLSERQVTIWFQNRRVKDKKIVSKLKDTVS
# Sequence of HOXD13 (Homo sapiens, UniProt P35453 263-343) (P35453 263-343): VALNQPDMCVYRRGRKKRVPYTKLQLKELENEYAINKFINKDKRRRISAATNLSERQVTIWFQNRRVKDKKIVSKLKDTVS
# Sequence of HOXD13 (Homo sapiens, UniProt P35453 263-343, T313A) (P35453 263-343 T313A): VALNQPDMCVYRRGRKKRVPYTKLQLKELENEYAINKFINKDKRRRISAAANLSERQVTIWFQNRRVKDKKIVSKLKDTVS
# Sequence of HOXB9 (Homo sapiens, UniProt P17482 171-250, T197M) (P17482 171-250 T197M): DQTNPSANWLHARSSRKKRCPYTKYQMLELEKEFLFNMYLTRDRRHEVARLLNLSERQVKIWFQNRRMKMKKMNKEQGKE
sequence,measurement,setting,value
GGGTGGCA,binding signal,CRX [1],"8.24 upbm affinity estimate (log intensity, higher = more binding, comparable within an allelic series)"
same,binding signal,CRX [2],"8.24 upbm affinity estimate (log intensity, higher = more binding, comparable within an allelic series)"
same,binding signal,CRX [3],"8.32 upbm affinity estimate (log intensity, higher = more binding, comparable within an allelic series)"
CTGGTCGA,binding signal,CRX [1],"8.44 upbm affinity estimate (log intensity, higher = more binding, comparable within an allelic series)"
same,binding signal,CRX [2],"8.35 upbm affinity estimate (log intensity, higher = more binding, comparable within an allelic series)"
same,binding signal,CRX [3],"8.29 upbm affinity estimate (log intensity, higher = more binding, comparable within an allelic series)"
GGGCTCCA,binding signal,CRX [1],"8.35 upbm affinity estimate (log intensity, higher = more binding, comparable within an allelic series)"
same,binding signal,CRX [2],"8.31 upbm affinity estimate (log intensity, higher = more binding, comparable within an allelic series)"
same,binding signal,CRX [3],"8.31 upbm affinity estimate (log intensity, higher = more binding, comparable within an allelic series)"
ACAGGCAC,binding signal,CRX [1],"8.14 upbm affinity estimate (log intensity, higher = more binding, comparable within an allelic series)"
same,binding signal,CRX [2],"8.14 upbm affinity estimate (log intensity, higher = more binding, comparable within an allelic series)"
same,binding signal,CRX [3],"8.23 upbm affinity estimate (log intensity, higher = more binding, comparable within an allelic series)"
CGGATTAC,binding signal,CRX [1],"13.4 upbm affinity estimate (log intensity, higher = more binding, comparable within an allelic series)"
same,binding signal,CRX [2],"13.3 upbm affinity estimate (log intensity, higher = more binding, comparable within an allelic series)"
same,binding signal,CRX [3],"13.3 upbm affinity estimate (log intensity, higher = more binding, comparable within an allelic series)"
ACCGCACC,binding signal,CRX [1],"8.25 upbm affinity estimate (log intensity, higher = more binding, comparable within an allelic series)"
same,binding signal,CRX [2],"8.39 upbm affinity estimate (log intensity, higher = more binding, comparable within an allelic series)"
same,binding signal,CRX [3],"8.35 upbm affinity estimate (log intensity, higher = more binding, comparable within an allelic series)"
CCGGATAA,binding signal,CRX [1],"11.5 upbm affinity estimate (log intensity, higher = more binding, comparable within an allelic series)"
same,binding signal,CRX [2],"11.3 upbm affinity estimate (log intensity, higher = more binding, comparable within an allelic series)"
same,binding signal,CRX [3],"10.9 upbm affinity estimate (log intensity, higher = more binding, comparable within an allelic series)"
CATGACAG,binding signal,CRX [1],"8.34 upbm affinity estimate (log intensity, higher = more binding, comparable within an allelic series)"
same,binding signal,CRX [2],"8.16 upbm affinity estimate (log intensity, higher = more binding, comparable within an allelic series)"
same,binding signal,CRX [3],"8.25 upbm affinity estimate (log intensity, higher = more binding, comparable within an allelic series)"
GGCGTCCC,binding signal,CRX [1],"8.17 upbm affinity estimate (log intensity, higher = more binding, comparable within an allelic series)"
same,binding signal,CRX [2],"8.13 upbm affinity estimate (log intensity, higher = more binding, comparable within an allelic series)"
same,binding signal,CRX [3],"8.1 upbm affinity estimate (log intensity, higher = more binding, comparable within an allelic series)"
CACCAGGC,binding signal,CRX [1],"8.58 upbm affinity estimate (log intensity, higher = more binding, comparable within an allelic series)"
same,binding signal,CRX [2],"8.49 upbm affinity estimate (log intensity, higher = more binding, comparable within an allelic series)"
same,binding signal,CRX [3],"8.39 upbm affinity estimate (log intensity, higher = more binding, comparable within an allelic series)"
GCGCCGCC,binding signal,NKX2-4 [4],"9.93 upbm affinity estimate (log intensity, higher = more binding, comparable within an allelic series)"
same,binding signal,HOXB9 [5],"8.49 upbm affinity estimate (log intensity, higher = more binding, comparable within an allelic series)"
same,binding signal,NKX2-4 [6],"9.45 upbm affinity estimate (log intensity, higher = more binding, comparable within an allelic series)"
same,binding signal,NKX2-4 [7],"9.72 upbm affinity estimate (log intensity, higher = more binding, comparable within an allelic series)"
same,binding signal,HOXB9 [8],"8.66 upbm affinity estimate (log intensity, higher = more binding, comparable within an allelic series)"
same,binding signal,HOXD13 [9],"9.49 upbm affinity estimate (log intensity, higher = more binding, comparable within an allelic series)"
same,binding signal,HOXD13 [10],"9.76 upbm affinity estimate (log intensity, higher = more binding, comparable within an allelic series)"
same,binding signal,NKX2-4 [11],"9.62 upbm affinity estimate (log intensity, higher = more binding, comparable within an allelic series)"
same,binding signal,HOXD13 [12],"9.79 upbm affinity estimate (log intensity, higher = more binding, comparable within an allelic series)"
same,binding signal,HOXB9 [13],"8.63 upbm affinity estimate (log intensity, higher = more binding, comparable within an allelic series)"
CCCTGCGC,binding signal,NKX2-4 [4],"9.21 upbm affinity estimate (log intensity, higher = more binding, comparable within an allelic series)"
same,binding signal,SIX6 [14],"8.93 upbm affinity estimate (log intensity, higher = more binding, comparable within an allelic series)"
same,binding signal,SIX6 [15],"8.85 upbm affinity estimate (log intensity, higher = more binding, comparable within an allelic series)"
same,binding signal,NKX2-4 [6],"9.11 upbm affinity estimate (log intensity, higher = more binding, comparable within an allelic series)"
same,binding signal,SIX6 [16],"8.92 upbm affinity estimate (log intensity, higher = more binding, comparable within an allelic series)"
same,binding signal,SIX6 [17],"8.96 upbm affinity estimate (log intensity, higher = more binding, comparable within an allelic series)"
same,binding signal,SIX6 [18],"8.94 upbm affinity estimate (log intensity, higher = more binding, comparable within an allelic series)"
same,binding signal,NKX2-4 [7],"9.27 upbm affinity estimate (log intensity, higher = more binding, comparable within an allelic series)"
same,binding signal,SIX6 [19],"8.96 upbm affinity estimate (log intensity, higher = more binding, comparable within an allelic series)"
same,binding signal,SIX6 [20],"8.9 upbm affinity estimate (log intensity, higher = more binding, comparable within an allelic series)"
same,binding signal,SIX6 [21],"8.89 upbm affinity estimate (log intensity, higher = more binding, comparable within an allelic series)"
same,binding signal,SIX6 [22],"8.98 upbm affinity estimate (log intensity, higher = more binding, comparable within an allelic series)"
same,binding signal,SIX6 [23],"8.88 upbm affinity estimate (log intensity, higher = more binding, comparable within an allelic series)"
same,binding signal,SIX6 [24],"9 upbm affinity estimate (log intensity, higher = more binding, comparable within an allelic series)"
same,binding signal,NKX2-4 [11],"9.27 upbm affinity estimate (log intensity, higher = more binding, comparable within an allelic series)"
same,binding signal,SIX6 [25],"8.86 upbm affinity estimate (log intensity, higher = more binding, comparable within an allelic series)"
same,binding signal,SIX6 [26],"8.88 upbm affinity estimate (log intensity, higher = more binding, comparable within an allelic series)"
ACTAATCT,binding signal,CRX [1],"13.1 upbm affinity estimate (log intensity, higher = more binding, comparable within an allelic series)"
same,binding signal,CRX [2],"13.1 upbm affinity estimate (log intensity, higher = more binding, comparable within an allelic series)"
same,binding signal,CRX [3],"12.7 upbm affinity estimate (log intensity, higher = more binding, comparable within an allelic series)"
GGTGCTTA,binding signal,CRX [1],"11 upbm affinity estimate (log intensity, higher = more binding, comparable within an allelic series)"
same,binding signal,CRX [2],"10.9 upbm affinity estimate (log intensity, higher = more binding, comparable within an allelic series)"
same,binding signal,CRX [3],"10.4 upbm affinity estimate (log intensity, higher = more binding, comparable within an allelic series)"
same,binding signal,NKX2-5,"10.4 upbm affinity estimate (log intensity, higher = more binding, comparable within an allelic series)"
